# In the supplement of paper PMC5940239:
# System: Madurella mycetomatis MM55
# Assay: not given
# Conditions: 7 days
row,SMILES,IC50
1,Cc1cc(C)c2cc(C(=O)NC3CCCCCCC3)[nH]c2c1,64.9 µM
2,CN1CCC(NCc2cccc(-c3ccc(S(=O)(=O)NCc4ccccc4)cc3)c2)CC1,40.8 µM
3,CCOc1ccc2cc(-c3nn(CC4CCN(C)CC4)c4ncnc(N)c34)ccc2c1,51.8 µM
4,CNc1nnc(Sc2cnn(-c3ccccc3)c(=O)c2Cl)s1,54.9 µM
5,Cc1cc(OCC(=O)NCc2ccccc2)c2cc(Br)ccc2n1,67.9 µM
6,CC(Oc1ccccc1)C(=O)Nc1nc(-c2ccccn2)cs1 (stereo unspecified),10.1 µM
7,CN1CCC(c2cc(-c3ccncc3)c(-c3ccc(F)cc3)[nH]2)CC1,56.4 µM
8,N=C(N)c1ccc(-c2cc(-c3ccccc3)on2)cc1,52.1 µM
9,C[C@H](c1ccc2c(c1)CCCC2)N(C)c1ncc2c(N)nc(N)nc2n1,63.7 µM
10,O=C(Nc1ccc(N2CCNCC2)nc1)c1oc(-c2ccccc2)nc1C(F)(F)F,37.9 µM
11,CC1=Nc2ccc(Cl)cc2C(O)(c2ccc(C)cc2)N1CCN1CCCCC1 (stereo unspecified),49.3 µM
12,CC(C)(C)n1nc(Cc2ccc(F)c(Cl)c2)c2c(N)ncnc21,62 µM
13,NCC(c1cccs1)S(=O)(=O)c1ccccc1 (stereo unspecified),53.9 µM
14,c1ccc(-c2cc(N3CCCCC3)c3ccccc3n2)nc1,60 µM
15,CC[P](CC)(CC)=[Au][S][C@H]1O[C@@H](COC(C)=O)[C@H](OC(C)=O)[C@@H](OC(C)=O)[C@@H]1OC(C)=O,17.1 µM
16,CCCCOC(=O)Nc1cc2nc(C3CCCCC3)[nH]c2cc1N1CCCC1,11.6 µM
17,Cc1cnc(N2CCN[C@@H](Cc3ccccc3)C2)nc1Oc1ccc(-n2ccnc2)cc1,10.7 µM
18,Cc1[nH]c2ccccc2c1C(c1cccs1)N1CCN(C)CC1 (stereo unspecified),12.7 µM
19,COc1cc2ncnc(NC3CCN(Cc4ccccc4)CC3)c2cc1OC,66.6 µM

row,SMILES,IC50
1,c1ccc(Oc2ccc(-c3cc(N4CCNCC4)[nH]n3)cc2)cc1,35.1 µM
2,COc1ccc(-c2cc(NC(=O)c3ccc(F)cc3Cl)ccc2OC)cc1,31.4 µM
3,COc1ccc(-c2cnc3cnc(-c4cccc(OC(C)C)c4)cn23)cc1,43.6 µM
4,CC(C)(C)C1CCC(CC2=C(O)C(=O)c3ccccc3C2=O)CC1 (stereo unspecified),66.8 µM
5,COc1cccc(-c2cc3c(Nc4cccnc4)nccc3[nH]2)c1,51.8 µM
6,Cc1ccc2nc(Cl)c(CNCc3cccs3)cc2c1,37.5 µM
7,c1ccc(C[C@@H]2CN(c3nccc(Oc4ccc(-n5ccnc5)cc4)n3)CCN2)cc1,58.9 µM
8,COc1ccc(OC)c(NCc2ccc3nc(N)nc(N)c3c2Cl)c1,2.3 µM
9,CN1CCCC1CCO[C@](C)(c1ccccc1)c1ccc(Cl)cc1 (stereo partly specified),9.85 µM
10,Cc1nn(C(=O)Nc2cccc(C(F)(F)F)c2)c(C)c1Sc1ncccn1,68.5 µM
11,COc1cccc(-n2nnnc2S(=O)(=O)Cc2ccccc2)c1,45.7 µM
12,CN1CCN(c2nccc3[nH]c(-c4cccc(F)c4)cc23)CC1,50.5 µM
13,COc1ccc(-c2cnc3ccc(N4CCCC4)nn23)cc1OC,64 µM
14,O=C1COCc2ccc(Br)cc2N1Cc1ccc(C(F)(F)F)cc1,45 µM
15,Cc1cc(C)n(-c2ccc(NC(=O)C3CCN(Cc4cnc(C)s4)CC3)cc2)n1,48.8 µM
16,CCCn1nnc(NC(=O)COc2ccc(C3CCCCC3)cc2)n1,65.8 µM
17,c1cncc(NCc2ccc(-c3cc4ccncc4cc3OC3CCNCC3)s2)c1,53.9 µM
18,O=C([C@@H](c1ccc(Cl)cc1)c1cccnc1)N1CCN(c2ccc(C(F)(F)F)cc2)CC1,1.35 µM
19,CCCCCCCCCCCCCCCCOP(=O)([O-])OCC[N+](C)(C)C,59.3 µM

# System: Madurella mycetomatis MM55
# Assay: IC90; higher = less potent
# Conditions: 7 days
row,SMILES,IC90
1,Cc1cc(C)c2cc(C(=O)NC3CCCCCCC3)[nH]c2c1,94.3 µM
2,CN1CCC(NCc2cccc(-c3ccc(S(=O)(=O)NCc4ccccc4)cc3)c2)CC1,92 µM
3,CCOc1ccc2cc(-c3nn(CC4CCN(C)CC4)c4ncnc(N)c34)ccc2c1,87.8 µM
4,CNc1nnc(Sc2cnn(-c3ccccc3)c(=O)c2Cl)s1,90.8 µM
5,Cc1cc(OCC(=O)NCc2ccccc2)c2cc(Br)ccc2n1,100 µM
6,CC(Oc1ccccc1)C(=O)Nc1nc(-c2ccccn2)cs1 (stereo unspecified),18.5 µM
7,CN1CCC(c2cc(-c3ccncc3)c(-c3ccc(F)cc3)[nH]2)CC1,91.6 µM
8,N=C(N)c1ccc(-c2cc(-c3ccccc3)on2)cc1,90.2 µM
9,C[C@H](c1ccc2c(c1)CCCC2)N(C)c1ncc2c(N)nc(N)nc2n1,91 µM
10,O=C(Nc1ccc(N2CCNCC2)nc1)c1oc(-c2ccccc2)nc1C(F)(F)F,85.3 µM
11,CC1=Nc2ccc(Cl)cc2C(O)(c2ccc(C)cc2)N1CCN1CCCCC1 (stereo unspecified),92.3 µM
12,CC(C)(C)n1nc(Cc2ccc(F)c(Cl)c2)c2c(N)ncnc21,93 µM
13,NCC(c1cccs1)S(=O)(=O)c1ccccc1 (stereo unspecified),91.8 µM
14,c1ccc(-c2cc(N3CCCCC3)c3ccccc3n2)nc1,92.4 µM
15,CC[P](CC)(CC)=[Au][S][C@H]1O[C@@H](COC(C)=O)[C@H](OC(C)=O)[C@@H](OC(C)=O)[C@@H]1OC(C)=O,45.8 µM
16,CCCCOC(=O)Nc1cc2nc(C3CCCCC3)[nH]c2cc1N1CCCC1,18.4 µM
17,Cc1cnc(N2CCN[C@@H](Cc3ccccc3)C2)nc1Oc1ccc(-n2ccnc2)cc1,20.8 µM
18,Cc1[nH]c2ccccc2c1C(c1cccs1)N1CCN(C)CC1 (stereo unspecified),47 µM
19,COc1cc2ncnc(NC3CCN(Cc4ccccc4)CC3)c2cc1OC,92.3 µM

row,SMILES,IC90
1,c1ccc(Oc2ccc(-c3cc(N4CCNCC4)[nH]n3)cc2)cc1,81.3 µM
2,COc1ccc(-c2cc(NC(=O)c3ccc(F)cc3Cl)ccc2OC)cc1,53 µM
3,COc1ccc(-c2cnc3cnc(-c4cccc(OC(C)C)c4)cn23)cc1,95 µM
4,CC(C)(C)C1CCC(CC2=C(O)C(=O)c3ccccc3C2=O)CC1 (stereo unspecified),92.7 µM
5,COc1cccc(-c2cc3c(Nc4cccnc4)nccc3[nH]2)c1,92.5 µM
6,Cc1ccc2nc(Cl)c(CNCc3cccs3)cc2c1,54.5 µM
7,c1ccc(C[C@@H]2CN(c3nccc(Oc4ccc(-n5ccnc5)cc4)n3)CCN2)cc1,91.2 µM
8,COc1ccc(OC)c(NCc2ccc3nc(N)nc(N)c3c2Cl)c1,4.7 µM
9,CN1CCCC1CCO[C@](C)(c1ccccc1)c1ccc(Cl)cc1 (stereo partly specified),18.3 µM
10,Cc1nn(C(=O)Nc2cccc(C(F)(F)F)c2)c(C)c1Sc1ncccn1,94 µM
11,COc1cccc(-n2nnnc2S(=O)(=O)Cc2ccccc2)c1,90 µM
12,CN1CCN(c2nccc3[nH]c(-c4cccc(F)c4)cc23)CC1,93 µM
13,COc1ccc(-c2cnc3ccc(N4CCCC4)nn23)cc1OC,92.7 µM
14,O=C1COCc2ccc(Br)cc2N1Cc1ccc(C(F)(F)F)cc1,95.4 µM
15,Cc1cc(C)n(-c2ccc(NC(=O)C3CCN(Cc4cnc(C)s4)CC3)cc2)n1,92.5 µM
16,CCCn1nnc(NC(=O)COc2ccc(C3CCCCC3)cc2)n1,94.3 µM
17,c1cncc(NCc2ccc(-c3cc4ccncc4cc3OC3CCNCC3)s2)c1,88.5 µM
18,O=C([C@@H](c1ccc(Cl)cc1)c1cccnc1)N1CCN(c2ccc(C(F)(F)F)cc2)CC1,3.4 µM
19,CCCCCCCCCCCCCCCCOP(=O)([O-])OCC[N+](C)(C)C,90.8 µM
